# Screens as filed in PubChem.
# The full list was thinned out, with hits kept by preference.
# Pf Dd2 growth – Plasmodium falciparum Dd2 growth inhibition. P. falciparum Dd2 growth, SYBR Green, 72 h. Potency, µM (series often up to 28.9 µM), without a hit: at the highest dose activity, negative = inhibition, hits mostly inhibitors. hit rate 4.3% among 120,000. AID 1347417; active = well fitted inhibition curve with a large enough effect;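 also: plate controls were DMSO vehicle for no effect and reference drug for full effect; nearly all actives have a fitted effect of over 65% in size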
#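 Infected erythrocytes (Dd2, 0.3% parasitemia, 2.5% hematocrit final) are added to compound in RPMI-1640/Albumax II medium, grown 72 h at 37C in low oxygen, then lysed with saponin/Triton-X containing SYBR Green and read by fluorescence.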
# * hit, by the source's call; i = inactive; [ ] = dose if it differs, or a comment. Potency is read from the fitted curve at half-maximal effect.
SMILES,Pf Dd2 growth
CN1C(=O)CC(C(=O)O)C12CCN(Cc1nc3ccsc3c(=O)[nH]1)CC2 (stereo not given),-2%
COc1cccc(CN2CCCCCNC(=O)CC2c2ccccc2)c1OC (stereo not given),11µM*
CC(C)=CC(=O)NCCC[C@H](NC(=O)[C@@H]1[C@@H](NC(=O)Nc2ccc(F)cc2F)CCN1C(=O)C=C(C)C)C(N)=O,7%
COc1ccc(-c2noc(N3CCC(C(=O)Nc4ccc(OC)c(OC)c4)CC3)n2)cc1,21%
CCCCn1cc(S(=O)(=O)c2ccc(C)cc2)c(=O)c2cc(F)c(N3CCCCC3)cc21,-7%
CC(C)CC(=O)N1CCC2(CC1)C(=O)N(C)c1ccccc12,42%
Cc1ccc(C(=O)N2CCCCC2C(=O)Nc2cccc(-c3nnc(C)s3)c2)cn1 (stereo not given),-19%
CCC(=O)N1CCc2cc(Br)cc(S(=O)(=O)CCC(=O)NCCc3ccccc3Cl)c21,11µM*
CCOCCn1c(=O)[nH]c2cc(C(=O)N(C)CCc3noc(C)n3)ccc21,-8%
CN(C)c1ccc(CN[C@H]2CC(C)(C)[C@@H]3C[C@@](C)(O)CC[C@]23CCC(=O)NCc2cccnc2)cc1,-10%
OCc1cccc(-c2ccc3ncc(Nc4cccc(C(F)(F)F)c4)n3n2)c1,-20%[44.1 µM]
CCn1ccc(C(=O)N2CCC(N3C(=O)C(OCC4CC4)C34CCCCC4)CC2)n1 (stereo not given),-25%
COc1ccc(NCc2cccn2-c2nnc(N3CCC(C)CC3)s2)c(OC)c1,11µM*
CN1CCN(c2nc3c(c(=O)[nH]2)CCN(Cc2ccc(Br)cc2)CC3)CC1,87%[5.79 µM]
Cc1nnc(CN(C)C(=O)CC(c2ccccc2)c2ccc(Cl)cc2)o1 (stereo not given),-2%
COC(=O)CC(=O)CSc1nc2cc(C(=O)NCC(C)C)ccc2c(=O)n1CCc1ccccc1,11µM*
C=CCNC(=O)c1coc(COc2ccc3c(c2)C(c2ccc(C)cc2)N(C(=O)C2CC2)CC3)n1 (stereo not given),-14%
Cc1ccc(-c2noc([C@@H]3CCCN3C(=O)CCCc3ccccc3)n2)cc1,11µM*
O=C(Nc1nc2ccc(F)cc2s1)c1nc(S(=O)(=O)Cc2ccccc2F)ncc1Cl,77%
CCC(=O)N1CCc2cc(Br)cc(S(=O)(=O)N3CCCC(C(=O)Nc4cc(C)ccc4OC)C3)c21 (stereo not given),i
CCOc1ccc(Nc2nc(-c3cccc(Cl)c3)c3c(n2)-c2ccccc2OC3)cc1,10µM*
O=C(NC1CCCCC1)N1CCCC1c1nc(CCOCC2CCCC2)no1 (stereo not given),i
COC(=O)[C@@H](Cc1cccnc1)NC(=O)[C@H]1CN(C(=O)Nc2ccccc2)CCN1C(C)=O,-4%
Nc1n[nH]c(C(=O)N2C[C@H](CO)C[C@H](CN3CCOCC3)C2)c1Cl,-4%
O=C(NCC1(c2ccccc2F)CCCC1)[C@H]1CCC[C@@H](O)C1,-12%
SMILES,Pf Dd2 growth
COCC(=O)N[C@H]1C[C@@H](CO)N(Cc2scnc2C)C1,i
CCc1noc(-c2cn(C3CCCN(C(=O)c4ccc(C)s4)C3)nn2)n1 (stereo not given),-17%
COc1ccccc1N1CCN(C(=O)c2cnn(-c3cccc(Cl)c3)c2C2CCN(C(=O)OC(C)(C)C)CC2)CC1,7.9µM*
Cn1nccc1C(=O)N1CCC(c2noc(-c3ccccc3)n2)C1 (stereo not given),23%[5.79 µM]
Cc1ccccc1C(=O)N1CCN(c2cc(-c3ccccc3)[nH]n2)CC1,-15%
O=C1NC(=O)C(CCC(=O)N2CCCN(Cc3ccccn3)CC2)N1 (stereo not given),-4%
c1cc(-c2cc(-c3cn[nH]c3)c3cncn3c2)cc(N2CCOCC2)c1,-15%[44.1 µM]
Cc1c(CNC2CCCCCC2)c(C(=O)O)c(C)n1Cc1ccc(F)cc1,8%[5.79 µM]
CC(C)c1ccc(OCC(=O)c2ccc3c(c2)N(CCCC(=O)N2CCOCC2)C(=O)CO3)cc1,13µM*
O=C(NCc1cccc(Cl)c1)c1noc(-c2ccc(F)cc2)n1,-12%
O=C(c1n[nH]c(=O)c2ccccc12)N1CCC(Cc2noc(C3CCOCC3)n2)C1 (stereo not given),6%
CCc1nc(-c2c3n(c(=O)n(Cc4cccc(C#N)c4)c2=O)CCCC3)no1,-10%
CCCN(CCC)CCCNC(=O)c1cc2c(=O)n(C)c3ccccc3c2s1,10µM*
COc1cccc(S(=O)(=O)NCC2Cn3cccc3C(=O)N2C)c1 (stereo not given),-5%
CCOc1cccc(CNC(=O)c2ccc(Cn3ccn4nc5c(c4c3=O)CCCC5)cc2)c1,i
COC1CCOC2(CCNCC2)C1 (stereo not given),1%
COC[C@H]1CCCN1[C@@H]1[C@H](O)[C@H](CO)O[C@@H]1CNC(=O)Nc1ccccc1,2%[44.1 µM]
O=C1NC(=NC2CCCC2)C2(CCN(Cc3ccccc3)C2)N1c1cccnc1 (stereo not given),-3%
CC(C)c1ccc(-c2noc(SCC(=O)N3CCN(c4ccc(F)cc4)CC3)n2)cc1,0.45µM*
Cc1ccc(C2Cn3nnc(-c4noc(COc5ccc(F)cc5)n4)c3CO2)cc1 (stereo not given),-24%
CCOc1ccc(C(=O)N2CCC[C@H]2c2nc(-c3ccc(OC)cc3)no2)cc1OCC,i
CC(C)CCC(=O)NC1CCN(c2cn[nH]c(=O)c2)CC1,1%
